# Where “and” joins values, the source holds several entries; their conditions need not be identical. Equal values may be shown once. About 83,000 compounds went through this panel and 20% of them were active in at least one assay; those are over-represented in the sample as a whole.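 A percent growth of 40 corresponds to 60% growth inhibition; 0 means no net growth; -100 means all cells died. Active threshold: below 10.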 Calls of active or inactive are those of the source.
# Test system: MDA-MB-468 breast
# Assay: NCI-60 one-dose screen, 48 h (100 = growth as untreated, 0 = no growth, -100 = all killed)
# Details: 10 µM unless noted
row,Compound,growth
1,C=CCN1C(=O)c2cccc3c(-c4ccc5c(c4)ncn5C4CCCCC4)ccc(c23)C1=O,34.6% (inactive)
2,CN1CCN(Cc2ccc(NC(=O)c3cncc(C#Cc4cnc5ccc(O[C@H]6CCOC6)nn45)c3)cc2C(F)(F)F)CC1,-59.7% (active)
3,O=C1/C(=C\c2cccn2Cc2ccc(F)cc2)c2ccccc2N1c1c(Cl)cccc1Cl,9.21% (active)
4,Cc1nc2ccccc2c(/C=C/c2ccc(Br)cc2)c1C(=O)/C=C/c1ccccc1,-15.5% (active)
5,CCN(CC)CCCNc1nc2ccccc2c2c(=O)c3cc(Cl)ccc3sc12,54.5% (inactive)
6,CC(C)(C)Nc1nc2c(OCCc3ccccc3)cccn2c1-c1cccc(Oc2ccccc2)c1,-12.7% (active)
7,NC(N)=N/N=C/c1cccc(Cl)c1Cl,18.1% (inactive)
8,Cc1ccc(C)c(S(=O)(=O)NC2c3ccccc3Oc3ccccc32)c1,85% (inactive)
9,N#Cc1c(-c2ccc(Cl)cc2)nc(N=Nc2c(O)[nH]c3ccc(Cl)cc23)nc1N1CCOCC1,90.8% (inactive)
10,COc1ccc(/C=C(\C#N)c2ccc([N+](=O)[O-])cc2)c2ccccc12,84.7% (inactive)
11,BrC/C=C/C[P+](c1ccccc1)(c1ccccc1)c1ccccc1,3.78% (active)
12,Cc1ccc(-c2nc(C#N)c(S(=O)(=O)N(C)C)o2)cc1,81.6% (inactive)
13,CCCCCOc1ccc(/C=N/Nc2cc(C)nc3ccc(Cl)cc23)cc1,-29% (active)
14,COc1cc(Cn2cc3c(c2)-c2onc(CO)c2CC3)cc(OC)c1OC,81.6% (inactive)
15,CC(=O)O[C@]1(C(C)=O)CCC2C3C[C@H](C)C4=CC(=O)CC[C@]4(C)C3CC[C@@]21C (stereo not given in full),86.4% (inactive)
16,C#CCOc1cc(/C=N/Nc2nc(-c3ccc(OC)cc3)cs2)ccc1O,43% (inactive)
17,O=S1(=O)OC(c2cc(Cl)c(O)c(Br)c2)(c2cc(Cl)c(O)c(Br)c2)c2ccccc21,118% (inactive)
18,COc1ccc(\C=N/N=C(N)/C(N)=N\N=C/c2ccc(OC)cc2)cc1,95.7% (inactive)
19,N#CC1c2ccccc2-c2ccccc2N1C(=O)c1ccccc1 (stereo not given),32.9% (inactive)
20,N#Cc1c(Nc2ccccc2)nn2c(-c3ccc([N+](=O)[O-])cc3)ccnc12,106% (inactive)

row,Compound,growth
1,Oc1ccccc1-c1nnco1,88.7% (inactive)
2,O=C1c2cccc3cccc(c23)C(=O)N1Nc1nc(N2CCOCC2)nc(N2CCN(c3ccccc3)CC2)n1,-15.8% (active)
3,CN1CCc2c(sc3nc4n(-c5ccc(Cl)cc5)c(=O)[nH]n4c(=O)c23)C1,114% (inactive)
4,O=C(Nc1ccc(CO)cc1)c1ccccc1Nc1ccnc(C(F)(F)F)c1,123% (inactive)
5,CCN(CC)c1ccc(C(=O)c2ccccc2)cc1,105% (inactive)
6,c1ccc(Nc2cc(-c3cccnc3)[nH]n2)cc1,106% (inactive)
7,CC(CN=Cc1ccccc1O)N=Cc1ccccc1O (stereo not given),115% (inactive) and 98% (inactive)
8,CCCCCCCCCCCC1=NC(C)(C)CN1CCO,15% (inactive)
9,NC(N)=Nc1nc2ccccc2n2c1nc1ccccc12,35.1% (inactive)
10,N=C(N)c1ccc(-c2ccc(-c3ccc(Cl)c(Cl)c3)o2)nc1,-17% (active)
11,COc1cc(C)ccc1Oc1nc(Nc2ccc(N3CCOCC3)cc2)ncc1N=Cc1cc(C(F)(F)F)cc(C(F)(F)F)c1,71% (inactive)
12,CCOC(=O)c1c(NC(=O)c2ccc(C(F)(F)F)cc2)sc2c3c(ccc12)OCN(C)C3,-76.9% (active)
13,COc1cc(OC)c(/C=C/c2ccc3ccccc3[n+]2C)c(OC)c1,-13.7% (active)
14,Cc1ccc(C)c(NC(=O)c2sc3c(=O)[nH]cnc3c2C)c1,67.2% (inactive)
15,CCN(CC)CCCCCCNc1cccc2cc(Br)cnc12,77% (inactive)
16,COc1ccc(C2=C(c3cccc(OC)c3)C(=O)c3ccc(C)nc3C2=O)cc1,-60.8% (active)
17,COc1cc(C(=O)n2nc(N3CCN(C)CC3)c3cc(N)ccc32)cc(OC)c1OC,0.604% (active)
18,O=C(NNc1nc2cc(F)c(F)cc2n2cccc12)c1cccnn1,-11.1% (active)
19,COc1cc(-c2nnc(-c3nc(-c4cc(OC)c(OC)c(OC)c4)n4ccccc34)o2)ccc1N,97.7% (inactive)
20,COC(=O)[C@]1(C(C)C)N[C@H](c2cn(-c3ccccc3)nc2-c2ccccc2)[C@@H]2C(=O)N(c3ccc(Cl)cc3)C(=O)[C@@H]21,119% (inactive)

# From PubChem BioAssay (NCI)
